Measured values reported in PubChem BioAssay AID1159580 (chemical genetic matrix, 2015).
Among all 5,500 compounds or so, about 2,000 (36%) were called active. Not shown: some 18% with an inconclusive outcome. No stated cut-off is given here; in the data, active means normalized growth mostly below about 0.91 (no sharp cut-off); inconclusive means no clear call, values can overlap the other calls; inactive means mostly above about 0.92. This is one part of the list.

Assay: chemical genetic growth profiling, strain panel (AID 1159580);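 further: tested at 20 µM; growth read once vehicle control cultures reached saturation at 30 °C; 1 = growth at the plate median or of vehicle wells; lower values mean less growth of the strain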
Conditions: growth OD

Measured: normalized growth

C[C@@H]1O[C@@H](O[C@H]2CC[C@]3(C=O)C4CC[C@]5(C)[C@@H](C6=CC(=O)OC6)CC[C@]5(O)C4CC[C@]3(O)C2)[C@H](O)[C@H](O)[C@H]1O (stereo not given in full)
inactive: S. cerevisiae deletion strains, locus YJR066W, strain TOR1, hits give low values 0.953 | S. cerevisiae deletion strains, locus YJR075W, strain HOC1, hits give low values 0.989 | S. cerevisiae deletion strains, locus YKL009W, strain mrt4, hits give low values 1.05 | S. cerevisiae deletion strains, locus YKL068W, hits give low values 0.991 | S. cerevisiae deletion strains, locus YKL085W, strain MDH1 (second series), hits give low values 0.999 | S. cerevisiae deletion strains, locus YKL085W, strain MDH1, hits give low values 0.999 | S. cerevisiae deletion strains, locus YKL160W, strain elf1, hits give low values 1.01 | S. cerevisiae deletion strains, locus YKL190W, strain CNB1, hits give low values 0.988 | S. cerevisiae deletion strains, locus YKR001C, strain vps1, hits give low values 0.995 | S. cerevisiae deletion strains, locus YKR026C, strain gcn3, hits give low values 0.997 | S. cerevisiae deletion strains, locus YKR091W, strain srl3, hits give low values 0.997 | S. cerevisiae deletion strains, locus YLL001W, strain dnm1, hits give low values 1.01 | S. cerevisiae deletion strains, locus YLL026W, hits give low values 0.995 | S. cerevisiae deletion strains, locus YLL041C, strain sdh2, hits give low values 1 | S. cerevisiae deletion strains, locus YLR027C, strain aat2, hits give low values 0.999 | S. cerevisiae deletion strains, locus YLR039C, strain RIC1, hits give low values 0.977 | S. cerevisiae deletion strains, locus YLR058C, strain SHM2, hits give low values 0.981 | S. cerevisiae deletion strains, locus YLR102C, strain apc9, hits give low values 0.997 | S. cerevisiae deletion strains, locus YLR113W, strain HOG1, hits give low values 0.952 | S. cerevisiae deletion strains, locus YLR221C, strain rsa3, hits give low values 1.01 | S. cerevisiae deletion strains, locus YLR258W, strain gsy2, hits give low values 0.991 | S. cerevisiae deletion strains, locus YLR262C, strain YPT6 (second series), hits give low values 1.01 | S. cerevisiae deletion strains, locus YLR262C, strain YPT6, hits give low values 0.914 | S. cerevisiae deletion strains, locus YLR268W, strain sec22, hits give low values 1.01 | S. cerevisiae deletion strains, locus YLR320W, strain mms22, hits give low values 0.989 | S. cerevisiae deletion strains, locus YLR330W, strain CHS5, hits give low values 1 | S. cerevisiae deletion strains, locus YLR342W, strain FKS1 (second series), hits give low values 1.06 | S. cerevisiae deletion strains, locus YLR342W, strain FKS1, hits give low values 0.999 | S. cerevisiae deletion strains, locus YLR357W, strain rsc2, hits give low values 0.959 | S. cerevisiae deletion strains, locus YLR370C, strain arc18, hits give low values 1.01 | S. cerevisiae deletion strains, locus YLR371W, strain rom2, hits give low values 0.978 | S. cerevisiae deletion strains, locus YLR384C, strain iki3, hits give low values 0.987 | S. cerevisiae deletion strains, locus YLR418C, strain cdc73, hits give low values 0.964 | S. cerevisiae deletion strains, locus YML016C, strain PPZ1, hits give low values 0.995 | S. cerevisiae deletion strains, locus YML032C, strain rad52, hits give low values 0.991 | S. cerevisiae deletion strains, locus YML120C, strain ndi1, hits give low values 0.994 | S. cerevisiae deletion strains, locus YML124C, strain tub3, hits give low values 0.983 | S. cerevisiae deletion strains, locus YMR058W, strain fet3, hits give low values 1 | S. cerevisiae deletion strains, locus YMR078C, strain ctf18, hits give low values 0.976 | S. cerevisiae deletion strains, locus YMR125W, strain sto1, hits give low values 0.969 | S. cerevisiae deletion strains, locus YMR129W, hits give low values 0.998 | S. cerevisiae deletion strains, locus YMR205C, strain PFK2, hits give low values 0.954 | S. cerevisiae deletion strains, locus YMR223W, strain ubp8, hits give low values 0.962 | S. cerevisiae deletion strains, locus YMR231W, strain pep5, hits give low values 0.998 | S. cerevisiae deletion strains, locus YMR307W, strain GAS1, hits give low values 0.977 | S. cerevisiae deletion strains, locus YNL067W, strain RPL9B, hits give low values 0.975 | S. cerevisiae deletion strains, locus YNL071W, strain lat1, hits give low values 1 | S. cerevisiae deletion strains, locus YNL183C, strain NPR1, hits give low values 0.965 | S. cerevisiae deletion strains, locus YNL209W, strain ssb2, hits give low values 1 | S. cerevisiae deletion strains, locus YNL233W, strain BNI4, hits give low values 0.999 | S. cerevisiae deletion strains, locus YNL248C, strain rpa49, hits give low values 1.01 | S. cerevisiae deletion strains, locus YNL250W, strain rad50, hits give low values 0.993 | S. cerevisiae deletion strains, locus YNL271C, strain bni1, hits give low values 0.985 | S. cerevisiae deletion strains, locus YNL298W, strain CLA4, hits give low values 1 | S. cerevisiae deletion strains, locus YNL307C, strain MCK1, hits give low values 0.992 | S. cerevisiae deletion strains, locus YNL322C, strain KRE1 (second series), hits give low values 1.01 | S. cerevisiae deletion strains, locus YNL322C, strain KRE1, hits give low values 0.994 | S. cerevisiae deletion strains, locus YNR049C, strain mso1, hits give low values 1.01 | S. cerevisiae deletion strains, locus YNR052C, strain pop2, hits give low values 0.998 | S. cerevisiae deletion strains, locus YOL006C, strain TOP1, hits give low values 1.12 | S. cerevisiae deletion strains, locus YOL012C, strain htz1 0.98 | S. cerevisiae deletion strains, locus YOL147C, strain pex11, hits give low values 0.998 | S. cerevisiae deletion strains, locus YOR001W, strain rrp6, hits give low values 1 | S. cerevisiae deletion strains, locus YOR061W, strain CKA2, hits give low values 0.973 | S. cerevisiae deletion strains, locus YOR069W, strain VPS5, hits give low values 1 | S. cerevisiae deletion strains, locus YOR070C, strain gyp1, hits give low values 0.999 | S. cerevisiae deletion strains, locus YOR080W, strain dia2, hits give low values 0.988 | S. cerevisiae deletion strains, locus YOR083W, strain WHI5, hits give low values 1.01 | S. cerevisiae deletion strains, locus YOR106W, strain vam3, hits give low values 0.998 | S. cerevisiae deletion strains, locus YOR136W, strain idh2, hits give low values 1 | S. cerevisiae deletion strains, locus YOR144C, strain elg1, hits give low values 0.993 | S. cerevisiae deletion strains, locus YOR184W, strain ser1, hits give low values 0.975 | S. cerevisiae deletion strains, locus YOR231W, strain MKK1, hits give low values 0.996 | S. cerevisiae deletion strains, locus YOR265W, strain rbl2, hits give low values 0.999 | S. cerevisiae deletion strains, locus YOR270C, strain vph1, hits give low values 1.02 | S. cerevisiae deletion strains, locus YOR290C, strain snf2, hits give low values 0.994 | S. cerevisiae deletion strains, locus YOR316C, strain cot1, hits give low values 0.991 | S. cerevisiae deletion strains, locus YPL051W, strain arl3, hits give low values 1.01 | S. cerevisiae deletion strains, locus YPL055C, strain LGE1, hits give low values 1 | S. cerevisiae deletion strains, locus YPL078C, strain atp4, hits give low values 1.02 | S. cerevisiae deletion strains, locus YPL106C, strain sse1, hits give low values 0.977 | S. cerevisiae deletion strains, locus YPL240C, strain hsp82, hits give low values 1.01 | S. cerevisiae deletion strains, locus YPL241C, strain CIN2, hits give low values 0.995 | S. cerevisiae deletion strains, locus YPL256C, strain CLN2, hits give low values 0.987 | S. cerevisiae deletion strains, locus YPR119W, strain clb2, hits give low values 1 | S. cerevisiae deletion strains, locus YPR141C, strain kar3, hits give low values 0.98 | S. cerevisiae deletion strains, locus YPR163C, strain tif3, hits give low values 0.983 | S. cerevisiae deletion strains, locus YPR167C, strain met16, hits give low values 1 | S. cerevisiae deletion strains, strain wtn01, hits give low values 1.03 | S. cerevisiae strains, strain wild type, hits give low values 0.989
